Calls of active or inactive are those of the source. How the source made its calls: active means hit-call score of the fitted dose curve at least 0.9, where 1 is the maximum; inactive means score below 0.9.
target: human Mitogen-Activated Protein Kinase 11 (MAPK 11), MAPK11 (gene 5600) (UniProt Q15759); assay: NVS_ENZ_hMAPK11: NovaScreen (NVS) Enzymatic Assay for human Mitogen-Activated Protein Kinase 11 (MAPK 11)
Experimental: NVS_ENZ_hMAPK11 is a biochemical, single-readout assay that uses extracted gene-proteins in a cell-free assay. Measurements were taken 0 hour after chemical dosing in a 384-well plate.NVS_ENZ_hMAPK11 is one of one assay component(s) measured or calculated from the NVS_ENZ_hMAPK11 assay. It is designed to make measurements of enzyme activity, a form of enzyme reporter, as detected with fluorescence intensity signals by Fluorescence and electrophoretic mobility shift technology.Data from the assay component NVS_ENZ_hMAPK11 was analyzed into 1 assay endpoint. This assay endpoint, NVS_ENZ_hMAPK11, was analyzed in the positive analysis fitting direction relative to DMSO as the negative control and baseline of activity. Using a type of enzyme reporter, loss-of-signal activity can be used to understand changes in the enzymatic activity as they relate to the gene MAPK11. Furthermore, this assay endpoint can be referred to as a primary readout, because this assay has produced multiple assay endpoints where this one serves a enzymatic activity function. To generalize the intended target to other relatable targets, this assay endpoint is annotated to the kinase intended target family, where the subfamily is serine/threonine kinase.
Binding assays used specific radioligands (tritiated, iodinated) with non-radioactive competitive displacement ligands in agonist or antagonist protocols (as indicated) and various reference compounds and inhibitors to titrate specific binding to receptors and transporters. Most enzyme assays (CYPs, kinases, phosphatases, proteases, HDACs) used recombinant protein and specific substrates (fluorescence mostly, some colorimetric and radioactive) and inhibitors, followed by a biochemical separation of substrate and product. All assays for the biochemical HTS were initially run in duplicate at a single concentration (10 uM for CYP450 assays and 25 uM for all others). Assay-chemical combinations meeting a pre-defined threshold (e.g., 30% inhibition and other criteria defined below) were then run in singleton concentration-response format with maximum concentration of 20 uM for CYPs and 50 uM for all others. Each assay was run with positive and negative controls, and concurrent controls on every plate. The follow-up (secondary) screen tested active chemical-pairs in concentration series, as well as a few additional assays not tested in the primary screen, some selected negative inactives, and several cases re-run in the concentration series for confirmatory purposes.

Sequence of human Mitogen-Activated Protein Kinase 11 (MAPK 11), MAPK11 (gene 5600) (Q15759 whole entry, looked up): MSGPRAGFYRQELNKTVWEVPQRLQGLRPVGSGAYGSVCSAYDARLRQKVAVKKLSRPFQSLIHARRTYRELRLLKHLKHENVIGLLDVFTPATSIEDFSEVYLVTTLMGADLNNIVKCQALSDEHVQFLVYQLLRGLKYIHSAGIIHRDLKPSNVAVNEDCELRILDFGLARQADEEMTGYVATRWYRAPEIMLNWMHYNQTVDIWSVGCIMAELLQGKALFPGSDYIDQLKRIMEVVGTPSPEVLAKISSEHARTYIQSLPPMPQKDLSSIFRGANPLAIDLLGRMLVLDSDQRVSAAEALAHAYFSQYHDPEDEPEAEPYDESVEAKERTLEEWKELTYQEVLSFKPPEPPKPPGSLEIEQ

SMILES	AC50	outcome
S=C(S)NCCNC(=S)S.[Mn+2].[S-]C([S-])=NCCN=C([S-])[S-].[Zn+2]	16.6 µM (active)	–
COCCO	–	inactive
C#CCOC(=O)[C@@H](C)Oc1ccc(Oc2ncc(Cl)cc2F)cc1	–	inactive
S=C([S-])NCCNC(=S)[S-].[Mn+2]	24.4 µM (active)	–
CC(C)(c1ccc(O)cc1)c1ccc(O)cc1	–	inactive
CCCCC(CC)COC(=O)c1ccccc1C(=O)O (stereo unspecified)	–	inactive

— PubChem BioAssay AID2283174 (EPA ToxCast)
